Assay results taken from PubChem BioAssay AID1662 (Broad Institute, 2009).
Screen size: about 300,000 compounds; about 4,000 (1.3%) were called active. This is one part of a sample in which actives are shown more often than they occur. Values without a mark were called inactive.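 How the source made its calls: active means mean replicate score, as percent of positive control median, at least 50; inconclusive means mean below 50 but one replicate at or above 50; inactive means mean and every replicate below 50.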

Test: S. pyogenes SKKanGAS growth inhibitors in kanamycin, primary screen, streptokinase expression inhibitor project, SKKanGAS strain, BacTiter-Glo luminescence (AID 1662);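 further: strain carries kanamycin resistance gene driven by streptokinase promoter and grows in 40 µg/ml kanamycin; loss of luminescence reflects streptokinase promoter inhibition or plain growth inhibition; 0% = median of DMSO wells and 100% = positive control at its reference dose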
Settings: 6 h, at 7.5 µM, active compounds read high

| Structure (SMILES) | inhibition |
| --- | --- |
| Cn1nc(-c2ccccc2)c(CO)c1Sc1ccccc1 | -5.22% |
| COc1ccccc1C(=O)NCCC(=O)NN1C(=O)NC2(CCCCC2)C1=O | -9.03% |
| CCCn1c(C2CCCN2c2nc(-c3ccc(C)cc3)cs2)nc2cc(Cl)c(N3CCCCC3)cc21 (centres undefined) | 9.01% |
| COc1ccc(NC(=O)Nc2cccc3cccnc23)cc1 | -7.39% |
| CN(C)CCn1c2c(c(SCC(=O)Nc3ccccc3C(F)(F)F)nc1=O)CCCC2 | -16.8% |
| CCOc1ccc2[nH]c(=O)c(CN(CCCO)S(=O)(=O)c3ccc(F)cc3)cc2c1 | 0.803% |
| COc1ccc(-n2c(SCC(=O)Nc3ccc4c(c3)OCO4)nnc2C(C)N2CCCCC2)cc1 (centres undefined) | -5.05% |
| CC(=O)Nc1nc2ccccc2n1Cc1ccc(C)cc1 | 24.3% |
| COc1ccc(/C=C/C(=O)c2ccc(NS(=O)(=O)c3ccc(C)cc3)cc2)cc1O | 31.2% |
| Cc1cc(C(=O)N2CCC(C(=O)O)CC2)c(C(F)(F)F)o1 | -3.49% |
| COc1ccc(C(CNC(=O)c2cccc(NS(=O)(=O)c3ccc(C)c(F)c3)c2)N2CCCC2)cc1 (centres undefined) | -16% |
| CCn1cc(C(=O)NCCO)c(=O)c2cc(F)c(N3CCN(C)CC3)cc21 | 1.21% |
| O=C1CCCc2c1nc(-c1cccc(Cl)c1)n2O | -3.24% |
| O=C(COC(=O)c1ccccc1SCC(=O)N1CCCC1)Nc1ccccc1OC(F)F | 34% |
| COc1ccccc1-c1nc(SC)n[nH]1 | -1.68% |
| COc1cc(C=O)ccc1Oc1nnnn1-c1ccccc1 | 24.2% |
| COc1ccc(-n2cnnc2SCC(=O)Nc2cccc([N+](=O)[O-])c2)cc1 | -8.4% |
| Cc1cc(C)c2c(=O)[nH]c(SCC(=O)Nc3ccc(Br)cc3)nc2n1 | 30% |
| Cc1ccnc2nc(C(=O)Nc3nnc(-c4ccccc4)o3)nn12 | 1.08% |
| O=C(C[n+]1ccccc1)N/N=C/c1ccc(O)cc1 | -9.65% |

| Structure (SMILES) | inhibition |
| --- | --- |
| CCN(CC)c1ccc(S(=O)(=O)N2CCCCC2)cc1NC(=O)C1=COCCO1 | -12% |
| COc1ccc(S(=O)(=O)N2CCCCC2)cc1NC(=O)c1cc([N+](=O)[O-])ccc1N1CCOCC1 | 12.2% |
| COC(=O)c1ccc(C(=O)OC)c(NC(=S)N2CCN(c3cc(Cl)ccc3C)CC2)c1 | 14.5% |
| Cc1ccc(C(=O)NNC(=O)C(C)Oc2ccc3ccccc3c2)o1 (centres undefined) | -4.95% |
| CSc1ccc(S(=O)(=O)Nc2cccc(F)c2)cc1 | 7.04% |
| Cc1scc(C(=O)NNC(=S)NCC(C)C)c1C | -0.356% |
| CCn1c2ccccc2c2cc(NC(=O)COC(=O)c3ccccc3Br)ccc21 | 2.54% |
| c1ccc2c(c1)OCC(CNc1ncnc3nc[nH]c13)O2 (centres undefined) | 0.403% |
| CCC(=O)c1ccc(OCC(=O)Nc2ccc3nc(C)sc3c2)cc1 | -10.4% |
| CCc1noc(C)c1C(=O)Nc1nc2ccc(OC)cc2s1 | -6.51% |
| COCCSc1nnc(NC(=O)CCS(=O)(=O)Cc2ccccc2)s1 | -1.08% |
| O=S(=O)(c1cccc(C(F)(F)F)c1)N1CCN(c2cnccn2)CC1 | 0.567% |
| CC(C)Oc1ccc(S(=O)(=O)N2CCOCC2)cc1NC(=O)C1CSC2(C)CCC(=O)N12 (centres undefined) | 12% |
| Cc1cc(OC(C)C(=O)NC2CC(C)(C)NC(C)(C)C2)c2c(C)cc(=O)oc2c1 (centres undefined) | 2.79% |
| COc1ccc(-c2cn(-c3ccc(OC)cc3)c(=S)[nH]2)cc1 | -13.9% |
| Clc1ccc(Cl)c(Oc2ccc(Oc3nc(Cl)ccc3Cl)cc2)n1 | -7.12% |
| O=C(Nc1ccccc1Cl)/C(Cl)=C(\Cl)S(=O)c1ccccc1 (centres undefined) | 75.1% (active) |
| COc1ccc(C(=O)/C=C/c2ccc(-c3ccccc3)cc2)cc1CSCC(=O)O | 51.6% (active) |
| COc1ccccc1-c1n[nH]c2c1[C@H](C)CC[C@H]2C(C)C | 91.1% (active) |
| O=c1cc(C(F)(F)F)[nH]c(=O)n1C1CCCCC1 | 11.3% |

| Structure (SMILES) | inhibition |
| --- | --- |
| O=C(NCCS(=O)(=O)N1CCN(c2ccccc2)CC1)c1ccco1 | -0.162% |
| COc1ccc(-c2nn(-c3ccccc3)cc2/C=C2/SC(=S)N(CCCC(=O)O)C2=O)c(C)c1 | 46.2% |
| COc1ccc(C(=O)NNC(=S)NC(=O)c2ccccc2[N+](=O)[O-])cc1 | -1.63% |
| Cc1ccc(-c2nn(-c3ccccc3)cc2/C=C2\SC(=S)N(CCCCCC(=O)O)C2=O)o1 | 103% (active) |
| Cc1cccc(NC(=O)C2CCN(C(=O)NC3CCCCC3)CC2)c1 | 3.22% |
| O=C(NNC(=S)NC(=O)c1cn(-c2ccccc2)nc1-c1ccccc1)c1ccncc1 | 99.7% (active) |
| CCCc1ccc(OCC(=O)NNC(=S)NC(=O)c2ccco2)cc1 | 113% (active) |
| COc1ccccc1OCc1nc2ccccc2s1 | 21% |
| COc1ccc(N2CCN(C(C)=C3C(=O)c4ccccc4C3=O)CC2)cc1 | 0.489% |
| CN1CCN(c2cc3c(cc2F)c(=O)c(C(=O)O)cn3CCF)CC1 | 66.8% (active) |
| COc1ccccc1CNC(=O)CSc1nc(=O)n(Cc2ccncc2)c2c1CCC2 | 49.6% (active) |
| CCOc1cc(-c2cc(-c3ccc(OC)cc3)nc(N)c2C#N)ccc1O | 30.5% |
| COc1ccc(-c2oc3ncnc(NCCCO)c3c2-c2ccc(OC)cc2)cc1 | 33.4% |
| O=C(CN1CCSCC1)N/N=C/c1ccc(F)cc1F | -4.84% |
| CNC(=O)c1nnn(-c2ccccc2)c1C(=O)NC | 3% |
| CCCc1cc(=O)n2[nH]c(C)c(-c3ccc(Cl)cc3)c2n1 | 53.5% (active) |
| N#Cc1c(-c2cccs2)nc(SCC(=O)c2ccc(Br)cc2)[nH]c1=O | 55.8% (active) |
| COc1ccc(C(CNC(=O)c2cccc(S(=O)(=O)Nc3ccccc3Cl)c2)N2CCOCC2)cc1 (centres undefined) | 67.6% (active) |
| CN(CCO)c1ccc(/C=N/Nc2nncc3ccccc23)cc1 | 68.8% (active) |
